# Screens deposited in PubChem BioAssay by The Scripps Research Institute Molecular Screening Center.
# The list is not random: actives were taken first. Their share in the collection is about 3.4%.
# MITF inh: MITF inhibitors, primary screen, biochemical, AlphaScreen, human | Microphthalmia-associated transcription factor (Homo sapiens), O75030 | AID 1259374, 2018 | AlphaScreen MITF homodimerization, bead proximity signal | inhibition, % at 2.6 µM | 650,000 compounds, 0.91% hits; in the data active = inhibition above about 50%;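 also: 0% = vehicle wells with protein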
# TEAD-YAP inh: TEAD-YAP interaction inhibition, primary screen, TEAD-YAP interaction inhibitor project, luminescence, HEK-TIYL cells; TEAD-Gal4/YAP UAS-luciferase luminescence; inhibition, % at 9.12 µM; AID 1259422, 2018; 640,000 compounds, 1.4% hits; in the data active = inhibition above about 32%;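 also: 0% = median of test compound wells and 100% = reference inhibitor wells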
# GPR151 activ: activators of human GPR151, primary screen, cell-based, PathHunter beta-arrestin, luminescence; 650,000 compounds, 1% hits; PathHunter beta-arrestin GPR151 cells; activation, % at 11.2 µM; AID 1508602, 2020; G-protein coupled receptor 151 (Homo sapiens), Q8TDV0; in the data active = activation above about 4.9%;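 also: 0% = median of compound wells and 100% = cells with positive control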
# Target sequence (Q8TDV0 whole entry, looked up): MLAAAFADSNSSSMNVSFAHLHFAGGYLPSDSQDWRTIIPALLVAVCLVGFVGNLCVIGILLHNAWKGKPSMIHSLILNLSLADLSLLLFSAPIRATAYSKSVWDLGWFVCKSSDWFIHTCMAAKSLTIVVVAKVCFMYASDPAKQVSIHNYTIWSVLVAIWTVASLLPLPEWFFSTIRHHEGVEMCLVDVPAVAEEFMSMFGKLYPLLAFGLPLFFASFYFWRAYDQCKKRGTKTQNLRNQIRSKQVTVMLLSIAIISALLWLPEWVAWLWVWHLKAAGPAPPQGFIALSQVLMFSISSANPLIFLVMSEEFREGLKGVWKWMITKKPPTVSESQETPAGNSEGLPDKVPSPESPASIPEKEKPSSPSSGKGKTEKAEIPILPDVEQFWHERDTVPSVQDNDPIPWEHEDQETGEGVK
# FBW7 act: FBW7 E3 ligase activators, primary screen, biochemical, AlphaScreen, human | 650,000 compounds, 0.13% hits | AID 1259310, 2017 | normalized activity (activation), % at 26.1 µM | F-box/WD repeat-containing protein 7 (Homo sapiens), Q969H0 | AlphaScreen FBW7–phospho-cyclin E peptide binding, activator screen; in the data active = normalized activity above about 1.9%;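 also: purified mutant Fbw7 with reduced substrate affinity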
# GPR151 confirm: GPR151 activators, triplicate retest, confirmation, cell-based, PathHunter beta-arrestin, luminescence; shares compounds with GPR151 activ; GPR151 PathHunter beta-arrestin cells, 90 min; % of EA-reagent control over plate median; activation, % at 11.2 µM; 6,700 tested, under 10 active; AID 1508609, 2020;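 active = mean percent activation across replicates above the confirmation screen cutoff of 4.91%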
# GPR119 ag: GPR119 activators in beta-arrestin cells, counter-screen for GPR151 activator project, cell-based, PathHunter beta-arrestin, luminescence, triplicate | activation, % at 11.2 µM | 6,700 compounds, 0.3% hits | AID 1508611, 2020 | 90 min; 0 = compound-well median, 100 = enzyme-acceptor control | shares compounds with GPR151 activ;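 active = mean percent activation in the counterscreen above 29.09%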;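 also: counterscreen on off-target GPR119 to flag nonselective hits from the GPR151 activator screen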
# Numbers without * were called inactive; . = not tested or not shown.
SMILES,MITF inh,TEAD-YAP inh,GPR151 activ,FBW7 act,GPR151 confirm,GPR119 ag
CC(O)c1nc2ccccc2n1Cc1cccc(Cl)c1 (centres undefined),-8,7,5.2*,0,1,9
O=C(Cc1nc2scc(-c3ccccc3)c2c(=O)[nH]1)N1CCOCC1,1,3,11*,0,0,13
Nc1nnc(Cc2cccc(Br)c2)s1,11,1,11*,0,1,22
COc1cc(Nc2cc(N3CCCC3)c3noc4c3c2C(=O)c2ccccc2-4)cc(OC)c1OC,2,0,1,0,.,.
COc1ccc2cc(C(=O)Nc3ccccc3C)c(=N)oc2c1,11,-40,5.0*,0,0,-7
COc1ccc(CN2CCC3(CCC(CNS(=O)(=O)C(C)C)O3)CC2)cc1 (centres undefined),-3,0,6.3*,0,0,3
Cc1cccc(-n2c(SCC(=O)Nc3nccs3)nnc2-c2cccnc2)c1C,-24,-1,-1,0,.,.
COc1cccc(-c2n[nH]c(=S)n2Cc2ccco2)c1OC,11,-10,9.1*,1,1,6
COc1ccc(S(=O)(=O)NCc2ccc3c(c2)OCO3)cc1Br,12,3,-2,0,.,.
Nc1cccc(-c2cccc(C(=O)Nc3ccc(N4CCOCC4)cc3)n2)c1,-12,-12,1,0,.,.
O=C1c2ccccc2C(=O)N1CCOc1ccc(Br)cn1,-3,-2,6.0*,0,0,0
Cc1nc(SCC(=O)O)cc(-c2ccccc2)n1,-14,-5,5.0*,0,-1,-2
O=C(Nc1ccc(Cl)c(Cl)c1)OCc1ccco1,4,-15,6.0*,0,1,0
CCc1cc(-c2nc(N)ncc2-c2ccc(Br)cc2)c(O)cc1OC,1,-3,0,0,.,.
O=S(=O)(NCc1csc(-c2cccnc2)n1)c1ccc(Br)cc1,11,-9,5.6*,0,0,-10
COc1ccc(OC)c(C2=NOC(C(=O)NCc3cccnc3)C2)c1 (centres undefined),-13,1,6.3*,0,1,6
C(=N\Nc1nc2ccccc2n2cnnc12)/c1cccnc1,9,5,0,0,.,.
CCCN(CCC)C(=O)c1cc(-c2ccco2)[nH]n1,-1,-1,5.2*,0,0,-3
O=C(O)c1ccc2c(c1)C(=O)N(c1ccc(-c3ccnc(-c4ccc(N5C(=O)c6ccc(C(=O)O)cc6C5=O)cc4)n3)cc1)C2=O,-5,-1,0,0,.,.
CCOC(=O)c1ccccc1NC(=O)N1CCC(CN2CCC(C)CC2)CC1,-1,8,0,0,.,.
CCCSc1nc2c(c(=O)[nH]c(=O)n2C)n1CC(O)Oc1cccc2ccccc12 (centres undefined),11,10,6.2*,0,0,-8
COc1ccc2nc(SCC(=O)N3CCc4ccccc43)c(C#N)cc2c1,0,6,0,0,.,.
CCCCN(C)c1nnc(NC(=O)Nc2ccc(Cl)cc2)s1,5,-11,7.5*,0,1,1
COc1cccc(/C=N/Nc2nc(C)cs2)c1OC,-4,-51,-1,0,.,.
COCCNC(=S)Nc1ccc(C)c(Cl)c1,6,-12,2,0,.,.
